Molecules are shown by their SMILES. This is part of a sample that, as a whole, favours compounds with a hit. Of some 83,000 tested, about 20% had one in any assay.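 Compound tested at a single concentration for 48 hours in 96-well plates; a percent growth value below 10 was scored as active.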 Values without a mark were called inactive. Activity calls are given as the source filed them.

For the test, the system named is MDA-MB-468 breast. The test is described as follows: NCI-60 one-dose screen, 48 h (100 = growth as untreated, 0 = no growth, -100 = all killed). To be noted: 10 µM unless noted.
Consider `C#CCOCC1CN(C)C(=O)O1` (centres undefined), for which the growth was 118%.
For the compound `CC(=O)[C@H]1CC[C@H]2[C@@H]3C[C@H](C)C4=CC(=O)CC[C@]4(C)[C@H]3C(=O)C[C@]12C`, the growth is 106%.
`CN1CCN(C(=O)c2ccc(NC(=O)Nc3ccc(-c4nc(N5CCOCC5)c5cccn5n4)cc3)cc2)CC1`: the growth is -60.7% (active).
Regarding `Cc1ccc(Nc2cccc3ccccc23)cc1`, the growth is -11.7% (active).
Regarding `O=C1/C(=C/c2ccc(O)cc2)Cc2ccc(Cl)cc21`, the growth is 65%.
To `CN(c1ccccc1)c1ccc2c(c1)OCCC21CC1Nc1cnccc1C(=O)O` (centres undefined) belongs 72.3%.
Turning to `COc1ccc2nc3c(cc2c1)C(=O)CC(C(F)(F)F)C3` (centres undefined), the growth was 35.6%.
For `COc1ccc(/C=C2/CN(CCC#N)C/C(=C\c3ccc(OC)cc3)C2=O)cc1`, the growth is -28% (active).
Turning to `COc1ccc(NC(=O)Nc2ccc(OCCCCCC(=O)NO)cc2)cc1`, the growth is 93.1%.
To `Cn1cc(C(=O)c2nc(-c3c[nH]c4ccc(F)cc34)no2)c2cc(F)ccc21` belongs 107%; to `COc1ccc(Cn2cc3c(c2-c2ccc(OC)cc2)CCc2cnoc2-3)cc1`, -7.25% (active); to `Cc1cccc(C)c1NC(=O)Nc1ccccc1`, 77.6%.
Take `CCCCCCCC(=O)SCC/C=C/[C@@H]1CC(=O)NCc2nc(cs2)C2=N[C@@](C)(CS2)C(=O)N[C@@H](C(C)C)C(=O)N1`: the growth is 40.7%.
`COc1cc(OC)cc(C2C3=C(COC3=O)Nc3cc(OC)ccc32)c1` (centres undefined): the growth is -8.19% (active).
For `C=C1C(=O)O[C@H]2[C@H]1CC/C(COC(=O)c1cc3cc(Cl)ccc3[nH]1)=C\CC[C@@]1(C)O[C@@H]21`, the growth was -59.6% (active).
As for `Cn1c(Nc2ccc(C(F)(F)F)cc2)nc2cc(Oc3ccnc(-c4ncc(C(F)(F)F)[nH]4)c3)ccc21`, the growth is 32.4%.
For the compound `c1ccc2cc(C[n+]3ccn(CCCCCCCn4cc[n+](Cc5ccc6ccccc6c5)c4)c3)ccc2c1`, the growth was -2.76% (active).
`CC(=O)[C@@H]1CCC=C2CC[C@]3(C)[C@@H](CC[C@@H]4[C@@]5(C)CCCNC(C)(C)[C@@H]5CC[C@]43C)[C@H]21`: the growth was -77.9% (active).
To `CCCCCCNC(=O)Oc1ccc(/C(=C(\C)c2ccc(Cl)cc2)c2ccc(OCCN(C)C)cc2)cc1` belongs 84.3%.
To `Nc1nc(Nc2ccccc2SSc2ccccc2Nc2nc(N)nc(-c3ccccc3)n2)nc(-c2ccccc2)n1` belongs 102%; to `O=C(Nc1ccc(-n2ccc3c(NC(=O)c4ccccc4)ncnc32)cc1)c1ccc(Cl)c(C(F)(F)F)c1`, -5.36% (active).
Regarding `COc1ccc(N)c(S)c1`, the growth is 97.3%.
`CC(=O)NCC1c2c(n(C)c3c(Cl)c(Cl)ccc23)C(=O)NC1(C)C` (centres undefined): the growth was 109%.
As for `c1cc(NCCCCN2CCOCC2)c2ccc3c(ccc4c(NCCN5CCOCC5)ccnc43)c2n1`, the growth was 75.8%.
With `CN(C)c1ccc(C(c2ccc(O)cc2)c2ccc(N(C)C)cc2)cc1`, the growth was 1.1% (active).
Regarding `CN(C)C(C(N)=O)c1ccc(Cl)cc1` (centres undefined), the growth is 99.2%.
To `CCCC(C)c1ccc(OCCCCCCN2CCNCC2)cc1` (centres undefined) belongs -58.5% (active); to `CC(=O)[C@H]1CC[C@]2(C)[C@@H]1CC[C@@H]1[C@@]3(C)C/C(=C/c4cccnc4)C(=O)C(C)(C)[C@@H]3CC[C@]12C`, 60.3%; to `COc1cccc(-c2nc3sccn3c2-c2ccnc(NCCCNS(=O)(=O)c3ccc(F)cc3)c2)c1`, 13.3%.
To `Cc1cc(C)c2c(NC(=O)Nc3ccc(Cl)c(Cl)c3)n[nH]c2n1` belongs 109%; to `N[C@@H]1CCN(C(=O)c2cc3cc(Cl)c(F)c(F)c3[nH]2)C1`, 81.6%; to `CCOC(=O)C(=O)CC(=O)N1C(=S)NC(=O)C1CC(C)C` (centres undefined), 85.1%.
To `O=C1C(=C(O)c2ccccc2)C(=O)c2ccccc21` belongs 120%; to `CSc1[nH]c(=O)ncc1F`, 98.1%.
Regarding `COc1ccc(C2CC(c3cccc(OC)c3)=NN2C(=O)c2cc(OC)c(OC)c(OC)c2)cc1` (centres undefined), the growth is 29.2%.
On to `COc1cc(Cn2ccc3c2-c2oncc2CC3)cc(OC)c1`, for which the growth was 10.9%.
As to `CC(=O)C(C)Cc1cc2c(cc1C)C(C)(C)CCC2(C)C` (centres undefined), the growth was 97.6%.
Regarding `O=C1C(Cl)=C(NCCCCCCNC2=C(Cl)C(=O)c3ccccc3C2=O)C(=O)c2ccccc21`, the growth is 89.2%.
To `COc1ccc(/C=C(\c2cc(OC)c(OC)c(OC)c2)c2nnc(-c3cccs3)o2)cc1` belongs 77.7%.

Source of the values: PubChem BioAssay (NCI).
